Vaccinia mCherry – vaccinia inhibition (mCherry reporter); actives 0.63% (n = 310,000); Vaccinia virus mCherry reporter infection, fluorescence; Potency, µM (series often up to 36.5 µM), hits mostly inhibitors; calls by dose curve; tested in A549 cells; note: nearly all actives have a fitted effect of over 35% in size
VACV Venus inh – vaccinia inhibition (Venus reporter); Vaccinia virus Venus reporter expression, fluorescence; Potency, µM (titrated, usually from 36.5 µM), hits mostly inhibitors; actives 0.46% (n = 330,000); AID 720580; calls by dose curve; tested in A549 cells; note: nearly all actives have a fitted effect of over 30% in size
FMDV inh – blocks foot and mouth disease virus | FMDV antiviral cell-based qHTS | Potency, µM (top dose mostly 57.9 µM), hits mostly inhibitors | actives 1.2% (n = 410,000) | AID 1159524; calls by dose curve; tested in HEK293T cells; note: read-out not given here; nearly all actives have a fitted effect of over 45% in size
LASV entry inh – inhibitors of Lassa virus binding or cell entry; Lassa virus pseudotype entry inhibition, cell reporter; Potency, µM (top dose mostly 37.9 µM), actives largely listed as inhibitors; actives 1.2% (n = 300,000); calls by dose curve; tested in HEK293 cells; note: nearly all actives have a fitted effect of over 50% in size
Marburg entry inh – blocks Marburg virus binding to or entry into cells | Marburg virus pseudotyped entry inhibition, cell reporter | Potency, µM (highest dose often 37.8 µM), usual class: inhibitors | actives 1.8% (n = 300,000) | AID 540276; calls by dose curve; tested in HEK293 cells
HCMV antiviral – blocks human cytomegalovirus replication. HFF cells, HCMV-luciferase reporter, 72 h; stronger effect = lower value. activity change, negative = inhibition, % at 57.5 µM. actives 4.5% (n = 410,000); in the data active = activity change below about -60%; inconclusive = no clear call, values can overlap the other calls; inactive = above about -39%
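Cell-based, HFFs, 1000 cells/well, 16 h 37C; cpds in DMSO + HCMV-luc, MOI 1 PFU/cell; 72 h 37C; OneGlo luminescence after 5 min RT; norm. to buffer vs Salinomycin 10uM.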
Hits are given with their value. Compounds with a hit are over-represented: about 6.5% of the library has one in this group of screens.

Cc1cc(OCc2cn(CC(=O)c3ccc(O)cc3)nn2)cc(C)c1C was read as LASV entry inh inactive.
For CCOC(=O)c1c(-c2ccccc2)oc2ccc(O)c(CN3CCN(C)CC3)c12 the results were Vaccinia mCherry inconclusive, VACV Venus inh inconclusive, FMDV inh inactive, LASV entry inh inconclusive, Marburg entry inh inconclusive and HCMV antiviral -66.
Screening CC(c1ccccc1)N(CCC(c1ccccc1)C1CCOC(C)(C)C1)C(=O)c1ccco1 (centres undefined) returned Vaccinia mCherry inactive, VACV Venus inh inactive, FMDV inh inconclusive, LASV entry inh inconclusive, Marburg entry inh 4µM and HCMV antiviral -101.
Cc1ccc(-n2c(=O)c3c(c4cc(C)ccc4n3C)n(CC(=O)Nc3ccc(F)cc3)c2=O)cc1 was read as Vaccinia mCherry inactive, VACV Venus inh inactive, FMDV inh inactive, LASV entry inh inactive and HCMV antiviral -75.
For C=Cc1ccc(Cn2c(=O)n(CC3CCC(C(=O)NC(C)C)CC3)c(=O)c3sccc32)cc1 (centres undefined) the results were Vaccinia mCherry inactive, VACV Venus inh inactive, FMDV inh inactive, LASV entry inh inactive and HCMV antiviral inactive.
For Cc1cccc(Nc2nnc(SC3CCOC3=O)s2)c1C (centres undefined) the results were Vaccinia mCherry inactive, VACV Venus inh inactive, FMDV inh inactive, LASV entry inh inactive, Marburg entry inh inconclusive and HCMV antiviral -81.
For O=C(Cn1c(=O)oc2cc(S(=O)(=O)N3CCCC3)ccc21)Nc1ccc(F)cc1F the results were Vaccinia mCherry inactive, VACV Venus inh inactive, FMDV inh inactive, LASV entry inh inactive, Marburg entry inh inactive and HCMV antiviral inactive.
Cc1ccc(S(=O)(=O)CC(=O)Nc2nc(C(C)(C)C)cs2)cc1 was read as Vaccinia mCherry inactive, VACV Venus inh inactive, FMDV inh inactive, LASV entry inh 3.66µM, Marburg entry inh inactive and HCMV antiviral inactive.
O=C(N/N=C/c1sc(N2CCOCC2)nc1-c1ccccc1)c1cccc(S(=O)(=O)N2CCCC2)c1 was read as Vaccinia mCherry inconclusive, VACV Venus inh inconclusive, FMDV inh inconclusive, LASV entry inh inconclusive, Marburg entry inh inconclusive and HCMV antiviral -112.
CCNC(=O)c1ccc2nc(-c3ccccc3)c(-c3ccccc3)nc2c1 was read as Vaccinia mCherry inactive and VACV Venus inh inactive.
For COc1ccc(N(C)S(=O)(=O)c2cccc(C(=O)NC3CCC(C)CC3)c2)cc1 (centres undefined) the results were Vaccinia mCherry inactive, VACV Venus inh inactive, FMDV inh inactive, LASV entry inh inconclusive, Marburg entry inh inconclusive and HCMV antiviral -61.9.
`CCSc1cc(N2CCCC2)nc(-c2cccc(C)c2)n1` gave Vaccinia mCherry inactive, VACV Venus inh inactive, FMDV inh inactive, LASV entry inh inconclusive, Marburg entry inh inconclusive and HCMV antiviral -62.4.
Screening CCOC(=O)C1=C(CS(=O)(=O)c2ccc(Br)cc2)NC(=O)NC1c1ccccc1 (centres undefined) returned Vaccinia mCherry inactive, VACV Venus inh inactive, FMDV inh inactive, LASV entry inh inactive, Marburg entry inh inactive and HCMV antiviral inactive.
`O=C(NN=C(Cc1ccccc1)Cc1ccccc1)c1ccccc1O` gave Vaccinia mCherry inconclusive, VACV Venus inh inactive, FMDV inh inactive, LASV entry inh inactive, Marburg entry inh inconclusive and HCMV antiviral inactive.
COC(=O)c1cc2ccccc2c(-c2c(OC)c(C(=O)OC)cc3ccccc23)c1OC was read as Vaccinia mCherry inconclusive, VACV Venus inh inactive, FMDV inh inactive, LASV entry inh inconclusive, Marburg entry inh 6.5µM and HCMV antiviral inconclusive.
`O=C(c1ccc(NS(=O)(=O)c2cccc(F)c2)cc1)N1CCCC1` gave Vaccinia mCherry inactive, VACV Venus inh inactive, FMDV inh inactive, LASV entry inh inactive, Marburg entry inh inactive and HCMV antiviral inactive.
`CCOC(=O)c1cnc2c(OC)cccc2c1N1CCN(c2ccccn2)CC1` gave Vaccinia mCherry inactive, VACV Venus inh inactive, FMDV inh 31.6µM, LASV entry inh inconclusive, Marburg entry inh 11.2µM and HCMV antiviral -68.6.
For CSc1nsc(SCc2cnc(C)nc2N)n1 the results were Vaccinia mCherry 22µM, VACV Venus inh inconclusive, FMDV inh inactive, LASV entry inh inactive, Marburg entry inh inactive and HCMV antiviral inactive.
O=C(c1cccs1)c1ccc(-c2cccs2)s1 was read as Vaccinia mCherry inactive, VACV Venus inh inactive, FMDV inh inactive, LASV entry inh inconclusive, Marburg entry inh 11.2µM and HCMV antiviral inactive.
For CCCC[n+]1c(/C=C/c2c(OC)cc(OC)cc2OC)ccc2ccccc21 the results were Vaccinia mCherry 10µM and VACV Venus inh inactive.
Screening CC(C)CC(=O)N(Cc1ccccc1)S(=O)(=O)c1ccc2c(c1)oc(=O)n2C returned Vaccinia mCherry inactive, VACV Venus inh inactive, FMDV inh inactive, LASV entry inh inactive, Marburg entry inh inactive and HCMV antiviral inactive.
Cc1ccc2c(c1)C1CN(C)CCC1N2Sc1ccccc1[N+](=O)[O-] (centres undefined) was read as Vaccinia mCherry inconclusive, VACV Venus inh inactive, FMDV inh inconclusive, LASV entry inh 7.08µM, Marburg entry inh inconclusive and HCMV antiviral inactive.
`COc1ccc(NC(=O)c2cc(S(=O)(=O)N3CCCC3)ccc2OC)cc1` gave Vaccinia mCherry inactive, VACV Venus inh inactive, FMDV inh inactive, LASV entry inh inactive and HCMV antiviral inconclusive.
Screening COc1ccccc1C(=O)Nc1nnc2n1CCS2 returned Vaccinia mCherry inactive, VACV Venus inh inactive, FMDV inh inactive, LASV entry inh inactive and HCMV antiviral inactive.
Cn1c(SCC(=O)Nc2ccccc2)nc2ccccc2c1=O was read as Vaccinia mCherry inactive, VACV Venus inh inactive, FMDV inh inactive, LASV entry inh inconclusive, Marburg entry inh 4µM and HCMV antiviral inconclusive.
Screening C#CC(=O)N(c1ccc(OC)cc1OC)C(C(=O)NC1CCCC1)c1cccs1 (centres undefined) returned Vaccinia mCherry 10µM, VACV Venus inh 10µM, FMDV inh inconclusive, LASV entry inh inconclusive, Marburg entry inh inconclusive and HCMV antiviral -99.
`O=C(Nc1nc(-c2ccc(Cl)s2)cs1)c1ccncc1` gave Vaccinia mCherry inactive, VACV Venus inh inactive, LASV entry inh inactive, Marburg entry inh inconclusive and HCMV antiviral -77.
For Cc1cc(C(=O)CSc2nnc(-c3ccco3)o2)c(C)n1Cc1ccco1 the results were Vaccinia mCherry inactive, VACV Venus inh inactive, FMDV inh inactive, LASV entry inh inactive, Marburg entry inh inactive and HCMV antiviral inactive.
For CCO[C@@H]1OC(C(=O)N2CCN(Cc3ccc4c(c3)OCO4)CC2)=C[C@H](c2coc3ccccc3c2=O)[C@H]1CCCO the results were Vaccinia mCherry inactive, VACV Venus inh inactive, FMDV inh inactive and HCMV antiviral -89.
For CCC(=O)Nc1ccc(C(=O)OCc2ccccc2)cc1 the results were Vaccinia mCherry inactive, VACV Venus inh inactive, FMDV inh inactive, LASV entry inh inactive, Marburg entry inh inconclusive and HCMV antiviral inactive.
`CN1CCN(c2ccc(NC(=O)c3ccco3)cc2Cl)CC1` gave FMDV inh inactive and HCMV antiviral inactive.

High-throughput results from PubChem.
